# Out of some 52,000 compounds screened, about 1,700 (3.3%) were called active. What follows is part of a selection rich in actives, with near analogues and random picks from the rest. Unmarked numbers belong to inactive results. Rule as the data show it: active = survival mostly below about 52% (no sharp cut-off); inactive = mostly above about 56%.
# System: Wild type
# Experiment: growth inhibition of S. aureus wild type versus tarO mutant, primary screen, teichoic acid synthesis inhibitors, RN4220, OD600 (AID 463173)
# Conditions: S. aureus RN4220 wild type/DeltatarO growth, OD600, 18 h, active compounds read low, concentration not given here
row,Compound,survival
1,O=c1c2ccccc2nc(/C=C/c2ccccc2F)n1-c1cccc(O)c1,11% (active)
2,O=C(Nc1ccc(Cl)cc1C(=O)c1ccccc1)c1cc(Cl)cc(Cl)c1,140%
3,CCCC1(CCC)C(=O)NC(=Nc2ccccc2)NC1=O,107%
4,Cc1ccccc1-n1c(/C=C/c2ccc(N(C)C)cc2)nc2ccccc2c1=O,7% (active)
5,Nc1c(C(=O)Nc2ccc(Br)cc2F)sc2nc3c(cc12)N1CCC3CC1,134%
6,Cc1ccc(CN2C(=O)c3ccccc3Sc3ccc(C(=O)N4CCC5(CC4)OCCO5)cc32)cc1,75%
7,Cc1cccc(-n2nc(C)c3c2NC(=O)CSC3c2ccccc2Cl)c1 (configuration not stated),64%
8,O=C(Nc1ccc2c(c1)OCO2)c1cccn(Cc2cccc([N+](=O)[O-])c2)c1=O,77%
9,Cc1ccc(NC(=O)N(Cc2ccc3c(c2)OCO3)C2CCN(Cc3ccccc3)CC2)cc1C,-1% (active)
10,COc1cccc(-n2c(/C=C\c3ccc(Cl)cc3)nc3ccccc3c2=O)c1,48%
11,Cc1ccc2scc(N3CCN(C)CC3)c(=O)c2c1,136%
12,Nc1c(C(=O)Nc2ccc(F)c(Cl)c2)sc2nc3c(cc12)N1CCC3CC1,105%
13,N#Cc1cc2c(nc1SCC(=O)Nc1ccc(F)c(Cl)c1)C1CCN2CC1,-2% (active)
14,Cc1ccccc1-n1c(/C=C/c2c(C)[nH]c3ccccc23)nc2ccccc2c1=O,6% (active)
15,Cc1cc(NC(=O)c2cccn(Cc3cccc(Cl)c3)c2=O)no1,72%
16,CN(C)c1ccc(NC(=O)c2sc3nc4c(cc3c2N)N2CCC4CC2)cc1,114%
17,CC(=O)c1ccc(NC(=O)c2sc3nc4c(cc3c2N)N2CCC4CC2)cc1,95%
18,Cc1c(C(c2ccc(Br)cc2)c2c(O)c3ccccc3oc2=O)c(=O)n(-c2ccccc2)n1C (configuration not stated),69%
19,Cc1cccc(-c2nc(CN3C(=O)CN=C(c4ccccc4)c4ccccc43)c(C)o2)c1,2% (active)
20,CCOC(=O)c1ccc(NC(=O)CSc2nc3c(cc2C#N)N2CCC3CC2)cc1,84%
21,O=c1c2ccccc2nc(/C=C/c2ccccc2)n1-c1ccccc1F,97%
22,Cc1ccc(NC(=O)N(Cc2ccc3c(c2)OCO3)C2CCN(Cc3ccccc3)CC2)cc1F,76%
23,Nc1c(C(=O)Nc2cccc(Br)c2)sc2nc3c(cc12)N1CCC3CC1,63%
24,O=S1(=O)N(Cc2ccccc2)CCCN1Cc1ccc(F)cc1Cl,76%
25,O=C(CN1C(=O)CN=C(c2ccccc2)c2ccccc21)Nc1cccc(C(F)(F)F)c1,48%

row,Compound,survival
1,O=c1c2ccccc2nc(/C=C\c2ccccc2F)n1-c1ccc(O)cc1,73%
2,Cc1ccc(-c2nc(CN3C(=O)CN=C(c4ccccc4)c4ccccc43)c(C)o2)cc1,72%
3,CC(=O)N1CC(=O)Nc2ccc(F)cc2C1c1ccccc1 (configuration not stated),82%
4,O=C(COc1ccccc1)N1CCN(Cc2ccc(Br)cc2)CC1,100%
5,Cc1ccc(OCC(=O)Nc2ccc(Cl)cc2C(=O)c2ccccc2)cc1C,75%
6,Nc1c2c(nc3sc4c(c13)CCCC4)CCCC2,118%
7,CN1CCC2(CC1)CC(NC=O)c1ccccc1O2 (configuration not stated),108%
8,COc1ccc(-n2c(/C=C\c3ccccc3F)nc3ccccc3c2=O)c(OC)c1,68%
9,O=C1CN=C(c2ccccc2Cl)c2cc(Cl)ccc2N1Cc1cccc(Cl)c1,128%
10,O=c1[nH]c2ccccc2c(=O)n1-c1ccc(Cl)c(Cl)c1,91%
11,CCc1ccc(OCC(=O)N2CCN(CCc3ccccn3)CC2)cc1,83%
12,N#CC(C#N)=Cc1cc(Br)cs1,94%
13,N#Cc1cc2c(nc1SCC(=O)Nc1ccc(C(F)(F)F)cc1)C1CCN2CC1,0% (active)
14,O=C(Nc1ccccc1)N(Cc1ccc2c(c1)OCO2)C1CCN(Cc2ccccc2)CC1,78%
15,CCCCCn1c(=O)c(C(=O)Nc2ccccc2S(N)(=O)=O)c(O)c2ccccc21,0% (active)
16,COc1ccccc1C1SCC(=O)Nc2c1c(C)nn2-c1cccc(C)c1 (configuration not stated),-10% (active)
17,Cn1c(=O)n(C)c2cc(CNCCc3ccc(F)cc3)ccc21,86%
18,O=S1(=O)N(Cc2ccccc2)CCCN1Cc1cccc(Cl)c1,78%
19,CCCOc1ccc(CCN)cc1Cl,107%
20,Cc1cccc(NC(=O)Cn2cc(C(=O)c3ccccc3)c3ccccc32)c1C,71%
21,Cc1ccc(C)c(CN2C(=O)c3ccccc3Sc3ccc(C(=O)N4CCC5(CC4)OCCO5)cc32)c1,14% (active)
22,CC(C)C(=O)c1cn(Cc2ccccc2C#N)c2ccccc12,115%
23,Cc1cccc(CN2CCN(C(=O)COc3ccccc3)CC2)c1,108%
24,Nc1c(C(=O)Nc2ccc(Cl)c(C(F)(F)F)c2)sc2nc3c(cc12)N1CCC3CC1,1% (active)
25,COc1ccc(-c2nc(CN3C(=O)CN=C(c4ccccc4)c4ccccc43)c(C)o2)cc1OC,96%

row,Compound,survival
1,O=C(Nc1ccc(Cl)cc1C(=O)c1ccccc1)c1ccccc1Br,5% (active)
2,CN1CCc2c(C#N)c(Cl)nc(NCc3ccccc3)c2C1,103%
3,CCCc1nc(SC)ncc1C(=O)Nc1ccc(Cl)cc1C(=O)c1ccccc1,84%
4,N#Cc1cc2c(nc1SCC(=O)Nc1cccc(C(F)(F)F)c1)C1CCN2CC1,0% (active)
5,CC(c1ccccc1F)n1cc(C(=O)NC2CCCC2)nn1 (configuration not stated),103%
6,CC(C)(C)c1ccc(OCC(=O)Nc2ccc(Cl)cc2C(=O)c2ccccc2)cc1,63%
7,COc1ccc(CNCC(=O)N2CCC3(CC2)OCCO3)cc1,107%
8,O=C(Nc1ccc(Br)cc1C(=O)c1ccccc1)c1ccccc1,-1% (active)
9,Cc1ccc(Cl)cc1NC(=O)N(Cc1ccc2c(c1)OCO2)C1CCN(Cc2ccccc2)CC1,14% (active)
10,CN1C(=O)C(=Cc2ccco2)C(=O)N(C)C1=O,109%
11,Nc1c(C(=O)Nc2ccc(OC(F)(F)F)cc2)sc2nc3c(cc12)N1CCC3CC1,167%
12,O=C1NC(=O)C(C(CC(=O)c2ccccc2)c2ccccc2)C(=O)N1 (configuration not stated),116%
13,Cn1cc(C=C(C#N)C#N)c2ccccc21,114%
14,CCOc1ccc2nc(NC(=O)c3cccn(Cc4ccc(C)cc4)c3=O)sc2c1,76%
15,O=c1c2ccccc2nc(/C=C\c2ccc(F)cc2)n1-c1ccccc1F,71%
16,Cc1ccc(NC(=O)N(Cc2ccc3c(c2)OCO3)C2CCN(Cc3ccccc3)CC2)cc1Cl,133%
17,CCCSc1nc2ccccc2c(=O)n1-c1ccccc1OC,-1% (active)
18,CCCOc1ccc(C2SCC(=O)Nc3c2c(C)nn3-c2cccc(C)c2)cc1OC (configuration not stated),62%
19,O=C(Nc1ccc(Br)cc1C(=O)c1ccccc1Cl)c1ccccc1F,76%
20,Nc1c(C(=O)Nc2ccc(Cl)cc2)sc2nc3c(cc12)N1CCC3CC1,95%
21,COc1ccc(CC2C(=O)N(C)C(=O)N(C)C2=O)cc1,112%
22,N#Cc1cc2c(nc1SCC(=O)Nc1cccc(F)c1)C1CCN2CC1,-3% (active)
23,COc1ccc(-c2nc(CN3C(=O)CN=C(c4ccccc4)c4ccccc43)c(C)o2)cc1,93%
24,COc1cccc(-n2c(/C=C/c3cccc(C)c3)nc3ccccc3c2=O)c1,0% (active)
25,COc1ccc(NC(=O)CCc2nc(C3=CCN(Cc4cccc(Cl)c4)CC3)no2)cc1OC,76%

row,Compound,survival
1,O=C(COc1ccc(Br)cc1)Nc1ccc(Cl)cc1C(=O)c1ccccc1,72%
2,c1cc(C2CCNCC2)ccn1,104%
3,COc1ccc(CN2CCNCC2)cc1,98%
4,COc1cc(OC)cc(C(=O)Nc2ccc(Cl)cc2C(=O)c2ccccc2Cl)c1,139%
5,CCC(N)C(=O)c1ccc(Cl)cc1 (configuration not stated),105%
6,Cc1ccccc1-n1c(/C=C/c2ccc(O)cc2)nc2ccccc2c1=O,48%
7,C1CNC2NCCNC2N1 (configuration not stated),125%
8,Cc1oc(-c2ccc(Cl)cc2)nc1CN1C(=O)CN=C(c2ccccc2)c2ccccc21,80%
9,Cc1ccc(-n2c(/C=C\c3ccc(F)c(F)c3)nc3ccccc3c2=O)c(C)c1,68%
10,CCC(C)N1CCN(Cc2ccccc2)CC1 (configuration not stated),111%
11,CCOc1ccc(-n2c(/C=C/c3ccccc3)nc3ccccc3c2=O)cc1,136%
12,Cc1ccccc1-c1nc(CN2C(=O)CN=C(c3ccccc3)c3ccccc32)c(C)o1,2% (active)
13,O=C(Nc1ccc(Br)cc1C(=O)c1ccccc1Cl)c1ccc(Br)cc1,136%
14,CCCCc1nn2c(=O)cc(COC(=O)Cc3ccccc3)nc2s1,84%
15,COc1ccc(C(=O)Nc2ccc(Cl)cc2C(=O)c2ccccc2)c(OC)c1,-2% (active)
16,CCOC(=O)c1ccc(NC(=O)c2sc3nc4c(cc3c2N)N2CCC4CC2)cc1,84%
17,COc1ccccc1-n1c(/C=C/c2ccccc2)nc2ccccc2c1=O,80%
18,CSc1nc2ccccc2c(=O)n1-c1ccccc1C,107%
19,Cc1cccc(Cn2cccc(C(=O)Nc3nnc(C)s3)c2=O)c1,71%
20,N#Cc1cccc(NC(=O)CSc2nc3c(cc2C#N)N2CCC3CC2)c1,76%
21,COc1ccc(CN2C(=O)CC(=O)NC2=S)cc1,107%
22,Cc1ccc(Cn2cccc(C(=O)Nc3cc(C)on3)c2=O)cc1,81%
